# Screening results: PubChem BioAssay, NMMLSC
# The list is not random: actives were taken first. Their share in the collection is about 0.92%.
# RPL19A TOR yeast: RPL19A-GFP expression modulators in yeast, primary screen, cell-based, S. cerevisiae, multiplex flow cytometry, MLPCN. percent response vs DMSO, % at 10 µM. S. cerevisiae RPL19A-GFP strain, 3 h; hits give low values. 330,000 compounds, 0.3% hits;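 active means percent response vs DMSO below 50%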;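 further: median channel GFP fluorescence of the barcoded RPL19A-GFP strain; ratio of sample median GFP to plate DMSO average so 100% = DMSO; lower means less RPL19A-GFP as with rapamycin TOR inhibition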
# AGP1 TOR yeast: modulators of AGP1-GFP expression in yeast TOR pathway, primary screen, cell-based, multiplex flow cytometry, S. cerevisiae, MLPCN library; 3 h; GFP as percent of DMSO wells; GFP response vs DMSO, % at 10 µM; 320,000 compounds, 0.02% hits;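 active means GFP response relative to DMSO above a set limit, near screen average plus 3 SD, cut at about 150% in these data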;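 further: median GFP channel fluorescence of the gated AGP1 strain per well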
# MEP2 TOR yeast: modulators of MEP2-GFP levels in yeast, primary screen, S. cerevisiae, multiplex flow cytometry, MLPCN library. S. cerevisiae MEP2-GFP strain, 3 h; 100% = DMSO control level. GFP response vs DMSO, % at 10 µM. 330,000 compounds, 0.51% hits. AID 2016, 2009;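 active means GFP response versus DMSO above a set limit, roughly screen mean plus 3 SD, cut at about 180% in these data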;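 further: median GFP fluorescence of the barcode-gated MEP2-GFP cells per well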
# CIT2-GFP yeast: modulators of CIT2-GFP expression in yeast, primary screen, S. cerevisiae, GFP fusion, multiplex flow cytometry, MLPCN library; S. cerevisiae CIT2-GFP strain, 3 h; 100 means same as DMSO wells; GFP response vs DMSO, % at 10 µM; 320,000 compounds, 0.065% hits; AID 2029, 2009;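 active means GFP response relative to DMSO above a set limit, near the screen mean plus 3 SD, cut at about 150% in these data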;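 further: ratio of well median GFP fluorescence to mean of DMSO wells on the plate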
# LAP4 TOR yeast: modulators of LAP4-GFP expression in yeast, primary screen, S. cerevisiae, multiplex flow cytometry, MLPCN library. 3 h; median GFP as percent of DMSO wells. GFP response vs DMSO, % at 10 µM. 320,000 compounds, 0.34% hits. AID 2023, 2009;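 active means GFP response vs DMSO above a set limit, about the screen mean plus 3 SD, cut at about 150% in these data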
# LAP4-GFP pick2: LAP4-GFP expression modulators in yeast, confirmation, cell-based, second cherry pick, flow cytometry | shares compounds with LAP4 TOR yeast | S. cerevisiae LAP4-GFP strain, 3 h | GFP response vs DMSO, % at 10 µM | 590 compounds, 20% hits;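 active means GFP signal as percent of the solvent control above about 150%, meaning raised reporter expression, limit read from the data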;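 further: ratio of well median GFP fluorescence to plate DMSO mean so 100% = DMSO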
# MEP2 cherry2: modulators of MEP2-GFP levels in yeast, confirmation, S. cerevisiae, flow cytometry GFP, second cherry picks. shares compounds with LAP4 TOR yeast. S. cerevisiae MEP2-GFP strain, 3 h. GFP response vs DMSO, % at 10 µM. 590 compounds, 10% hits. AID 2622, 2010;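 active means GFP signal above 150% of the solvent control wells, that is a rise of more than half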;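 further: median channel GFP fluorescence of all gated yeast cells per well; ratio of median GFP to plate DMSO average so 100% = DMSO level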
# RPL19A-GFP pick2: RPL19A-GFP modulators in TOR pathway yeast, confirmation, cell-based, S. cerevisiae, flow cytometry, second cherry pick; AID 2623, 2010; S. cerevisiae RPL19A-GFP strain, 3 h; hits give low values; 100% means same as DMSO wells; 590 compounds, 3% hits; GFP response vs DMSO, % at 10 µM; shares compounds with LAP4 TOR yeast;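 active means under 65% GFP response relative to DMSO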;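 further: median GFP channel fluorescence per well over the all cells gate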
# CIT2-GFP pick2: modulators of CIT2-GFP expression in yeast, confirmation, flow cytometry, second cherry pick, single plex | shares compounds with LAP4 TOR yeast | S. cerevisiae CIT2-GFP strain, 3 h; DMSO control wells read 100% | GFP response vs DMSO, % at 10 µM | 590 compounds, 8% hits;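 active means GFP response vs DMSO above about 150%, limit read from the data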;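 further: median green fluorescence per well over all gated yeast cells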
# AGP1-GFP pick2: AGP1-GFP expression modulators, hit retest, confirmation, cell-based, flow cytometry, S. cerevisiae, cherry pick set 2. 590 tested, under 10 active. S. cerevisiae AGP1-GFP strain, 3 h. shares compounds with LAP4 TOR yeast. percent response vs DMSO, % at 10 µM;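 active means over 150 percent of DMSO response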;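 further: median GFP channel fluorescence over all cells without mother daughter split; sample median GFP divided by mean DMSO control so 100% equals DMSO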
# Yeast autofluor: compound autofluorescence in yeast s288c, dose response, artefact control for yeast TOR pathway GFP screen, s288c strain; shares compounds with LAP4 TOR yeast; S. cerevisiae s288c, 520 nm autofluorescence, flow cytometry, 3 h; hits give high values; zero means same as solvent-only cells; fluorescence change (kMESF span) at 33 µM; 610 tested, under 10 active; AID 2757, 2010;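 active means fluorescence span over the dose series, or activity score, above about 33, limit read from the data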
# Active calls of the source: *; i = inactive; . = no result given; + = active, no number; [ ] = remark or other dose.
SMILES,RPL19A TOR yeast,AGP1 TOR yeast,MEP2 TOR yeast,CIT2-GFP yeast,LAP4 TOR yeast,LAP4-GFP pick2,MEP2 cherry2,RPL19A-GFP pick2,CIT2-GFP pick2,AGP1-GFP pick2,Yeast autofluor
COCCNc1nc(N)c([N+](=O)[O-])c(NCC2CCCO2)n1 (stereo unspecified),99,98,96,99,93,.,.,.,.,.,.
O=C1/C(=C\c2ccc(O)c(O)c2)SC(=S)N1Cc1ccccc1,97,44,409*,203*,219*,.,.,.,.,.,33*
O=C(CSc1ccc(-c2ccccn2)nn1)Nc1ccc(F)cc1F,107,116,129,161*,107,100,103,101,98,98,.
Cc1ccccc1NC(=O)c1ccccc1N(C)S(=O)(=O)c1ccccc1,98,107,105,102,108,.,.,.,.,.,.
O=C(Nc1ccccc1Cl)NC1(C(=O)N2CCCCC2)CCCCC1,100,105,101,105,99,.,.,.,.,.,.
COc1ccc(CC(=O)NCC2CCCN(Cc3ccc(F)cc3F)C2)cc1 (stereo unspecified),100,104,107,101,100,.,.,.,.,.,.
Cc1ccc(/C=C/C(=O)c2ccccc(=O)c2O)c(C)c1,64,20,181*,103,106,.,.,.,.,.,0.91
CC(=O)Nc1ccc(NC(=O)C(C)OC(=O)CSCc2cccc(Cl)c2)cc1 (stereo unspecified),102,108,108,108,102,.,.,.,.,.,.
CCCNc1nc(C)cc(-c2cc(C(=O)Nc3ccccc3)on2)n1,100,89,94,94,104,102,108,97,101,104,.
O=C(c1cc(-c2ccccc2)n[nH]1)N1CCc2c([nH]c3ccccc23)C1c1ccccn1 (stereo unspecified),97,100,100,89,108,.,.,.,.,.,.
COc1ccccc1[C@@]1(C)ON(c2ccccc2C(F)(F)F)C1=O,93,78,88,85,155*,140,118,104,128,105,0.3
CSCc1ccc(C(=O)N2CCC(CCC(=O)N(C)Cc3ccccc3)CC2)o1,102,101,95,99,96,.,.,.,.,.,.
COc1ccccc1[C@]1(C)ON(c2ccccc2C(F)(F)F)C1=O,92,87,89,89,156*,150*,110,100,107,100,0.3
Cc1nc(SCC(=O)NNC(=O)c2cccs2)[nH]c(=O)c1C,98,104,100,106,99,.,.,.,.,.,.
Cc1ccsc1/C=c1\sc2ncnn2c1=O,100,81,98,104,109,.,.,.,.,.,.
N#Cc1ccc(/C=C/C(=O)c2cccnc2)cc1,94,90,87,96,105,.,.,.,.,.,.
O=C1ON=C(c2ccccc2)/C1=C/c1ccc(O)c(O)c1,90,91,97,111,136,.,.,.,.,.,.
O=C(ON=C1CCN(c2ccc([N+](=O)[O-])cc2)CC1)c1ccccc1,93,78,114,97,107,.,.,.,.,.,.
O=C(CN(Cc1ccccc1)S(=O)(=O)c1ccc(F)cc1)NCc1cccnc1,104,90,101,96,80,.,.,.,.,.,.
CCS(=O)(=O)Nc1cccc(-c2ccc3nnc(-c4cccnc4)n3n2)c1,79,120,88,101,171*,99,103,100,102,100,.
O=C(c1cc(O)c(O)c([N+](=O)[O-])c1)c1ccccc1F,91,83,99,78,151*,125,119,90,108,106,.
O=C(C1CC1)N1CCc2cc(Br)cc(S(=O)(=O)NCc3ccco3)c21,98,99,105,101,102,.,.,.,.,.,.
COc1ccc(-c2n[nH]c(C)c2-c2ccc(Cl)cc2)c(O)c1,55,49,78,74,118,112,103,92,88,88,.
Cn1nccc1NS(=O)(=O)c1ccc(NC(=O)C(F)(F)F)cc1,98,107,95,102,108,.,.,.,.,.,.
CCOC(=O)Cc1csc(SCC(=O)NC2CCC(C)CC2)n1 (stereo unspecified),103,99,103,98,98,.,.,.,.,.,.
SMILES,RPL19A TOR yeast,AGP1 TOR yeast,MEP2 TOR yeast,CIT2-GFP yeast,LAP4 TOR yeast,LAP4-GFP pick2,MEP2 cherry2,RPL19A-GFP pick2,CIT2-GFP pick2,AGP1-GFP pick2,Yeast autofluor
COc1ccc(-c2cn(Cc3ccc(C(=O)c4ccccc4)cc3)nn2)cc1,87,97,114,105,164*,100,96,99,120,100,.
CC(=O)NN1C(=O)/C(=C\c2ccc(Br)o2)SC1=S,102,96,136,122,107,.,.,.,.,.,.
CCN1/C(=C/C=C/c2oc3ccc(-c4ccccc4)cc3[n+]2CC)Oc2ccc(-c3ccccc3)cc21,i,i,.,.,.,.,.,.,.,.,.
C#CCOCCOCCOCCNc1nc(N2CCN(C(=O)CCCCCCCCCCNC(=O)Cn3cc(C[C@@H](C)O)nn3)CC2)nc(N2CCN(C(=O)CCCCCCCCCCNC(=O)[C@H](CCCN=C(N)N)n3cc(C[C@@H](C)CC)nn3)CC2)n1,77,93,90,78,183*,103,135,94,95,108,.
COc1ccc(N2CCN(C(=O)C(NC(=O)c3c(F)cccc3F)C(C)C)CC2)cc1 (stereo unspecified),99,97,95,96,105,.,.,.,.,.,.
CCc1ccccc1NC(=O)CN(C)C(=O)CSc1nnc(Nc2cccc(C)c2C)s1,106,109,103,103,99,.,.,.,.,.,.
O=C(O)CNC(=O)/C(=C\c1ccco1)NC(=O)c1ccco1,99,98,101,100,91,.,.,.,.,.,.
CN(c1ccccc1)c1ccc(/C=C/[N+](=O)[O-])cc1,87,87,95,92,154*,128,100,97,115,95,.
